# BaF3 tox – parental Ba/F3 cell viability inhibition, counter-screen for JAK2V617F inhibitor project, murine pro-B, CellTiter-Glo luminescence; CellTiter-Glo ATP luminescence; inhibition, % at 5.6 µM; 220,000 tested, 1.1% active;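 active = inhibition above a per-campaign cutoff, the mean inhibition of all tested compounds plus 3 SD, cut at about 27% in these data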;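 also: 0% = DMSO wells and 100% = JAK Inhibitor I control wells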
# Ba/F3 V617F tox – reduced viability of JAK2V617F-dependent Ba/F3 cells, primary screen, JAK2V617F inhibitor project, cell-based, Ba/F3 EpoR-JAK2V617F, luminescence | AID 1446, 2008 | inhibition, % at 5.6 µM | 220,000 tested, 1.1% active | ATP luminescence;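 active = inhibition above the campaign mean plus 3 SD over all tested compounds, cut at about 24% in these data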;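 also: cytokine-independent growth of Ba/F3 cells driven by EpoR plus mutant JAK2; 0% = DMSO-treated cells and 100% = JAK inhibitor I control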
# aSyn UTR inh – MLPCN primary screen, SNCA 5' untranslated region. alpha-synuclein 5'UTR reporter, inhibitor activity. inhibition, % (tested at 7.5 µM). 300,000 tested, 0.82% active. AID 1813, 2009; in the data active = inhibition above about 60%;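 also: H4 neuroglioblastoma cells stably carrying SNCA 5'UTR luciferase fusion; 0% = DMSO wells and 100% = positive control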
# IEC-6 tox – cytotoxicity in IEC-6 intestinal epithelial cells, primary screen, cytotoxicity control for KLF5 inhibitor project, cell-based, luminescence; IEC-6 cytotoxicity, luminescence viability; inhibition, % at 5 µM; 290,000 tested, 0.78% active; in the data active = inhibition above about 22%;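 also: 0% = plate median of test compound wells and 100% = cytotoxic reference compound wells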
# APP 5UTR inh – inhibitors of APP translation via 5'UTR reporter, primary screen, APP 5'UTR luciferase, SH-SY5Y cells. SH-SY5Y APP 5'UTR-luciferase reporter, luminescence. inhibition, % at 2 µM. 190,000 tested, 0.82% active. AID 1285, 2008;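 active = inhibition above a set limit, derived from the sample mean plus 3 SD, cut at about 45% in these data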
# KLF5 inhibitor – KLF5 expression inhibitors, primary screen, DLD-1 cells, luminescence | DLD-1 KLF5 promoter-luciferase reporter | inhibition, % at 5 µM | 290,000 tested, 0.23% active;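 active = inhibition above a per-plate limit of that plate's mean compound inhibition plus 3 SD, cut at about 60% in these data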;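 also: 0% = DMSO wells and 100% = LY294002 at 200 µM; higher means less KLF5 promoter-driven luciferase light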
# * = called active by the depositor; · = not tested or not shown. Sampled rows, rich in hits. Any-hit rate of the full collection: about 2.2%.
SMILES,BaF3 tox,Ba/F3 V617F tox,aSyn UTR inh,IEC-6 tox,APP 5UTR inh,KLF5 inhibitor
Cc1[nH]nc2c1C(c1ccccn1)N(c1ccc(Br)cc1)C2=O (configuration not stated),95*,-2,0,-1,3,-3
CCCn1c(=N)n(CC(O)COc2ccc(C)cc2)c2ccccc21 (configuration not stated),4,0,-23,-2,·,-13
O=C(c1ccc2c(c1)C(=O)N(Cc1ccco1)C2=O)N1CCOCC1,0,1,7,3,-5,-28
Cc1[nH]nc2nc(SCC(=O)NCCC3=CCCCC3)n(-c3ccc(Br)cc3)c(=N)c12,·,·,75*,7,·,-1
Cc1ccc(Cl)c(NC(=S)N(CCCN2CCOCC2)Cc2ccco2)c1,36*,11,5,6,-9,-2
O=C(Nc1cccc(OC(F)(F)F)c1)c1ccc(Br)o1,0,-2,-30,6,-10,-13
CCOc1ccc(N/C=C/C(=O)c2ccccc2)c([N+](=O)[O-])c1,5,3,87*,2,-157,-112
COc1ccc(NC(=O)Cc2nnc(SCC(=O)NC3=NCCS3)n2C)cc1,·,·,9,-6,·,0
O=C(NCCCN1CCOCC1)c1ccccc1,40*,-3,11,-2,-14,-10
CC1(C)CC(N=c2cc(-c3ccccc3)oc3ccc(Cl)cc23)CC(C)(C)N1,2,3,99*,-1,-23,-45
CC(=O)N(C)c1ccc(NC(=S)Nc2cccc3ccccc23)cc1,4,3,-168,8,-13,-76
Nc1nc(CCl)nc(Nc2ccccc2)n1,5,4,-53,-2,-15,-11
Cc1ccc(NC(=O)c2cc(C)n(-c3ccccc3)c2C)cc1,6,0,106*,-2,-52,50
CC1(c2ccc(Cl)cc2Cl)OCC(Cn2ccnc2)O1 (configuration not stated),95*,0,17,2,-14,-17
O=C1c2cccc3c([N+](=O)[O-])ccc(c23)C(=O)N1c1nccs1,32*,39*,20,8,81*,-16
CCc1ccc(C2CC(=O)N3CN(c4ccccc4)CSC3=C2C#N)cc1 (configuration not stated),-1,3,12,4,1,-7
O=C(Nc1ccc(OCC(F)(F)C(F)F)c(C(F)(F)F)c1)c1ccccc1O,87*,48*,42,2,-9,4
CCc1ccc(-c2cn3nc(-c4ccccc4)cnc3n2)cc1,0,-4,-12,2,·,-16
CC(=O)c1c(C)oc2ccc(N(C(C)=O)S(=O)(=O)c3cccc4cccnc34)cc12,37*,27*,-29,7,·,-11
COc1ccc(NC(=O)c2cc(-c3ccccc3OC)on2)cc1,6,3,20,8,74*,-6
CCOC(=O)c1oc2ccccc2c1NC(=O)c1cccc(OC)c1,6,0,44,-5,10,-55
COc1ccc(-c2nnc(-c3ccc(Br)o3)o2)cc1OC,4,-1,-90,-8,-46,-38
NC(Cc1ccc(O)cc1)c1cn([C@@H](CCC(=O)O)C(=O)N2CCNCC2)nn1 (some centres not stated),1,0,0,0,-25,-5
O=C(CSc1ccc2c(c1)OCCO2)Nc1ncc(Cl)cc1Cl,4,-2,23,-2,46*,-7
Cc1ccccc1N/C(=N/S(=O)(=O)c1cc(F)ccc1F)c1ccccc1,·,·,0,-2,·,-1
SMILES,BaF3 tox,Ba/F3 V617F tox,aSyn UTR inh,IEC-6 tox,APP 5UTR inh,KLF5 inhibitor
O=C(N/N=C/c1cccc2ccccc12)c1n[nH]c2c1CCCC2,9,-2,-22,2,74*,-18
CCCCCCCC1CC(CSc2ncn[nH]2)OC1=O (configuration not stated),0,-1,19,5,49*,-21
Cn1cnnc1SCc1ccc(C#N)cc1Cl,0,-2,-5,1,18,-29
Cc1ccc(C)c(N2CCN(S(=O)(=O)c3cn(C)cn3)CC2)c1,·,·,-4,2,·,-14
CC(C)c1ccc(C2C3=C(COC3=O)Nc3cc4c(cc32)OCO4)cc1 (configuration not stated),77*,71*,123*,90*,95*,72*
Cc1ccc(C2CC(c3ccccc3)=NN2c2ccccc2)o1 (configuration not stated),2,-3,-232,-4,7,-21
CCOC(=O)C1CCN(Cc2ccccc2C(F)(F)F)CC1,-2,-3,31,-3,-54,22
Cn1nc(C(C)(C)C)cc1C(=O)NCc1ccc(N2CCCC2=O)cc1,93*,58*,-13,11,-16,10
CCc1ccc(NC(=O)CCNS(=O)(=O)c2cccc3nsnc23)cc1,61*,5,-12,2,-5,-14
O=C(Nc1ccc(OCC(=O)N2CCOCC2)cc1)c1cncc(Br)c1,2,1,19,-8,8,1
O=C(NC1CCCC1)c1cccc(Cn2cc([N+](=O)[O-])cn2)c1,8,1,7,4,-16,-22
O=C(CSc1nc(Cc2ccccc2)nc2ccccc12)Nc1nc2c(s1)CCCC2,6,2,-36,-3,·,-9
CCNc1oc(-c2ccc(OC)cc2)nc1S(=O)(=O)c1ccc(Br)cc1,6,4,-28,2,49*,1
CCC(C)Sc1nnc(CSc2nc3nc(C)cc(C)n3n2)o1 (configuration not stated),3,3,7,-4,-1,-1
Cc1nn(Cc2cccc(F)c2)c(C)c1NC(=O)c1ccc(COc2ccccc2Cl)cc1,2,-4,69*,-1,-4,-32
O=C(CSc1ncnc2nc[nH]c12)c1ccccc1,24,8,-87,8,-34,-67
CCCCNC(=S)NCC(c1ccccc1)c1c[nH]c2ccccc12 (configuration not stated),·,·,-1,-2,·,-34
O=C1C2C3c4ccccc4C(c4ccccc43)C2C(=O)N1c1ccncc1 (configuration not stated),71*,66*,21,-3,22,5
N#C/C(=C\c1cn(Cc2cccc(F)c2)c2ccccc12)C(=O)NCc1ccco1,2,-3,65*,3,-7,-1
Cc1ccc(C)c(NC(=S)NC(NC(=O)Cc2cccc3ccccc23)C(Cl)(Cl)Cl)c1 (configuration not stated),3,-4,112*,8,-13,-12
